For some of these results: Measured potencies and affinities stand elsewhere. The source made the active and inactive calls. Unless noted, how the calls were made is not given here.
Tests used:
[1] = antimalarial activity against Dd2 strain (AID 2302;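 active means growth inhibition above 50% at the single 2 µM test dose, taken to imply half-maximal potency below 2 µM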;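 further: 0% = DMSO untreated growth and 100% = chloroquine plus artemisinin killed control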); conditions: P. falciparum Dd2 in RBCs, LDH growth readout, 72 h; at 2 µM; active compounds read high
[2] = human hepatoma cell viability loss – ATP luminescence, cytotoxicity control for P. falciparum antimalarial project, primary screen (AID 2303;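 active means inhibition above 50%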;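 further: 0% = DMSO wells and 100% = digitonin-killed cells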); conditions: HepG2 viability, 24-48 h, at 10 µM, active compounds read high
[3] = target: L-lactate dehydrogenase (Plasmodium falciparum (isolate CDC / Honduras)) (UniProt Q27743); assay: PfLDH activity inhibition – cell lysate, 3D7 strain, counter-screen for P. falciparum growth inhibition project (AID 2304);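 further: 0% = vehicle and 100% = reference inhibitor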; conditions: P. falciparum 3D7 crude extract, LDH APAD/NBT absorbance; at 2 µM; active compounds read high
[4] = inhibition of 3D7 malaria parasite growth – strain 3D7 (AID 2306);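 further: 0% = DMSO wells and 100% = chloroquine plus artemisinin control wells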; conditions: P. falciparum 3D7 erythrocytic growth, LDH absorbance, 72 h; at 2 µM; active compounds read high
[5] = target: Calcium-dependent protein kinase 1 (Plasmodium falciparum (isolate 3D7)) (UniProt P62344); assay: PfCDPK1 kinase inhibitors, biochemical, TCAMS library (AID 1159585; cut-off not given, nearly all actives have IC50 up to about 0.98 µM;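 further: inhibitors leave more ATP so luminescence rises with inhibition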); conditions: recombinant PfCDPK1, Kinase-Glo ATP depletion luminescence
[6] = target: Plasmodium falciparum protein kinase 6 (PK6, PF3D7_1337100) (UniProt Q8IDW1); assay: PfPK6 kinase inhibitors, biochemical, TCAMS library (AID 1159586); conditions: recombinant PfPK6, Kinase-Glo ATP depletion luminescence
[7] = target: Protein kinase 7 (PK7), Plasmodium falciparum 3D7 (PF3D7_0213400) (UniProt Q7YTF7); assay: inhibition of Plasmodium PK7 catalytic activity – biochemical, TCAMS antimalarial set, Kinase-Glo luminescence (AID 1159587); conditions: recombinant PfPK7, Kinase-Glo ATP depletion luminescence
[8] = target: Calcium-dependent protein kinase 4 (Plasmodium falciparum (isolate 3D7)) (UniProt Q8IBS5); assay: PfCDPK4 kinase inhibitors, biochemical, TCAMS library (AID 1159588; cut-off not given, nearly all actives have IC50 up to about 0.91 µM); conditions: recombinant PfCDPK4, Kinase-Glo ATP depletion luminescence
Sequence of Calcium-dependent protein kinase 4 (Plasmodium falciparum (isolate 3D7)) (Q8IBS5 whole entry, looked up): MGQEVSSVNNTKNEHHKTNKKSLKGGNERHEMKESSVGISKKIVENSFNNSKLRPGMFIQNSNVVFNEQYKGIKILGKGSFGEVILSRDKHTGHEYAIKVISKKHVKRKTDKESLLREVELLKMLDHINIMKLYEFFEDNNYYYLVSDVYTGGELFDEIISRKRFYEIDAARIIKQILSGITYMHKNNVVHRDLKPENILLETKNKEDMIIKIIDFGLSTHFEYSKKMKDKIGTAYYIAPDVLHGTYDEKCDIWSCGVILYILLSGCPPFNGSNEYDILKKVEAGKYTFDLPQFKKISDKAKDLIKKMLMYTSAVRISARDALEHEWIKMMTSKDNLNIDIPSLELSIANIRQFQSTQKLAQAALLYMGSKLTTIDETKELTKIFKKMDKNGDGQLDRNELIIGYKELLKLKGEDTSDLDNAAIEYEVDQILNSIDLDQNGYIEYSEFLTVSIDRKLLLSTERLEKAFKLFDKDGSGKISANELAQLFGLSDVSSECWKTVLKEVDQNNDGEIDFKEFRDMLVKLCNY

Sequence of Calcium-dependent protein kinase 1 (Plasmodium falciparum (isolate 3D7)) (P62344 whole entry, looked up): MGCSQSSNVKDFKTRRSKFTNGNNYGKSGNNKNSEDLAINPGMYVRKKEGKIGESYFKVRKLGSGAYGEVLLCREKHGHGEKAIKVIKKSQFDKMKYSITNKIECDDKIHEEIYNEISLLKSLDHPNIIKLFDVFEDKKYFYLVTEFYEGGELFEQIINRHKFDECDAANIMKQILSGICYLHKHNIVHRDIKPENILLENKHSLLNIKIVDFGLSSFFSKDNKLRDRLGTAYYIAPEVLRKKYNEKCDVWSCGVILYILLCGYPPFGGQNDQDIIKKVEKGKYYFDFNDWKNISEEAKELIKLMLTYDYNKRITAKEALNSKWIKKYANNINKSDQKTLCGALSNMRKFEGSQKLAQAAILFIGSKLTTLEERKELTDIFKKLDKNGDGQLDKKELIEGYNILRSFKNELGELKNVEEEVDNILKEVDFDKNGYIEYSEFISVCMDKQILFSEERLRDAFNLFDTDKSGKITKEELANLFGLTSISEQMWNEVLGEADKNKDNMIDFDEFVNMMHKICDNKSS
Sequence of Plasmodium falciparum protein kinase 6 (PK6, PF3D7_1337100) (Q8IDW1 1-305): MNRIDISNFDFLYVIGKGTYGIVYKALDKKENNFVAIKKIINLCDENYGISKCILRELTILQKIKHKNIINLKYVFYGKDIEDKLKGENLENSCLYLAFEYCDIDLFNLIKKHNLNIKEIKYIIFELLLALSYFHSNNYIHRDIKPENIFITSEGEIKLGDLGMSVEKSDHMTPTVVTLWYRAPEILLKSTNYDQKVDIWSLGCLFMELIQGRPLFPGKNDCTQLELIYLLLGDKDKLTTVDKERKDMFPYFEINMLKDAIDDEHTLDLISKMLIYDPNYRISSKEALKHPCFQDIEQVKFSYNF
Sequence of Protein kinase 7 (PK7), Plasmodium falciparum 3D7 (PF3D7_0213400) (Q7YTF7 1-343): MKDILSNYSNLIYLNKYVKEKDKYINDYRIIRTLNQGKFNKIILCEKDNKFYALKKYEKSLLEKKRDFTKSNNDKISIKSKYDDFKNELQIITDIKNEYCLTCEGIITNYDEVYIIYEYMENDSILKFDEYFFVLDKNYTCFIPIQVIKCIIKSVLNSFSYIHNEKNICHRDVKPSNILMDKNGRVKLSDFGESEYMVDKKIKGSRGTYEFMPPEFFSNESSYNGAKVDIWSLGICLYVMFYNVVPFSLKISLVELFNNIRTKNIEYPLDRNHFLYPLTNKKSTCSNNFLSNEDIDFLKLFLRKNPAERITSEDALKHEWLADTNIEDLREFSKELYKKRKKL
Sequence of L-lactate dehydrogenase (Plasmodium falciparum (isolate CDC / Honduras)) (Q27743 whole entry, looked up): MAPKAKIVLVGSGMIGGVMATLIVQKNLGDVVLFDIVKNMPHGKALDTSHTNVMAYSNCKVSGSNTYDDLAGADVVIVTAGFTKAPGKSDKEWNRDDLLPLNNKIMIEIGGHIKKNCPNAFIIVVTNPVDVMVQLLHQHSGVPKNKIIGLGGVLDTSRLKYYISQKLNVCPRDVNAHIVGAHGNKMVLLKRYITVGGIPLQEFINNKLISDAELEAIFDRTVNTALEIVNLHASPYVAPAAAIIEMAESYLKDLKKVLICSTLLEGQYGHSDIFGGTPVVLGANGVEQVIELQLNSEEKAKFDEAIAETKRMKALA

O=C(/C=C/c1ccc(Cl)c(Cl)c1)NCCCCCN1CCCN(C(=O)Nc2cccc(C(F)(F)F)c2)CC1
active: growth inhibition [4] 96%
inactive: growth inhibition [1] -2% | inhibition [2] 45% | inhibition [3] 1% | outcome [5] | outcome [6] | outcome [7] | outcome [8]

C[C@@H](CC1CCCCC1)OC(=O)N[C@H]1CCN(C#N)C1
active: growth inhibition [1] 83% | growth inhibition [4] 95%
inactive: inhibition [2] 7% | inhibition [3] 1% | outcome [5] | outcome [6] | outcome [7] | outcome [8]

COc1cc(C(=O)N2COCC(CCCN3CCC(N4CCCC4)CC3)(c3ccc(Cl)c(Cl)c3)C2)cc(OC)c1OC (stereo not drawn)
inactive: inhibition [2] 5% | inhibition [3] -1% | outcome [5] | outcome [6] | outcome [7] | outcome [8]
active: growth inhibition [1] 70% | growth inhibition [4] 95%

CCCC(C)Nc1nc(C)cc(N[C@@H](CC(C)C)C(=O)NC2CCCC2)n1 (stereo partly drawn)
active: growth inhibition [4] 85%
inactive: growth inhibition [1] 22% | inhibition [2] 6% | inhibition [3] -2% | outcome [5] | outcome [6] | outcome [7] | outcome [8]

CC(=O)Nc1ccc(CN2CCC(NC(=O)c3ccc(-c4cccc(F)c4)s3)CC2)cc1
inactive: growth inhibition [1] 13% | inhibition [2] 6% | inhibition [3] 0% | outcome [5] | outcome [6] | outcome [7] | outcome [8]
active: growth inhibition [4] 96%

Cc1ccc2c(-c3ccc([N+](=O)[O-])o3)cc(C)nc2c1
active: growth inhibition [4] 95%
inactive: growth inhibition [1] 47% | inhibition [2] 20% | inhibition [3] 3% | outcome [5] | outcome [6] | outcome [7] | outcome [8]

c1ccc2c(C3CCN(CCCCOc4ccc5c(c4)CCN(CC4CC4)CC5)CC3)c[nH]c2c1
active: growth inhibition [1] 97% | inhibition [2] 74% | growth inhibition [4] 99%
inactive: inhibition [3] -8% | outcome [5] | outcome [6] | outcome [7] | outcome [8]

Cn1nc(-c2ccc(CN[C@@H]3CCc4ccc(O)cc43)cc2)c2cnc(NC3CCCC3)nc21
active: growth inhibition [4] 97%
inactive: growth inhibition [1] 8% | inhibition [2] 12% | inhibition [3] 0% | outcome [5] | outcome [6] | outcome [7] | outcome [8]

CCCCCN1CCCCC(NS(=O)(=O)c2ccc(C(=O)Nc3ccc(C(F)(F)F)cc3)cc2)C1 (stereo not drawn)
active: growth inhibition [4] 89%
inactive: growth inhibition [1] -4% | inhibition [2] 34% | inhibition [3] -2% | outcome [5] | outcome [6] | outcome [7] | outcome [8]

CCOc1ccnc(=O)[nH]1
inactive: inhibition [2] -4% | inhibition [3] 5% | outcome [5] | outcome [6] | outcome [7] | outcome [8]
active: growth inhibition [1] 95% | growth inhibition [4] 97%

CC(C)C(C(=O)Nc1ccc(S(=O)(=O)N(C)C)cc1)c1ccc(Cl)cc1 (stereo not drawn)
inactive: inhibition [2] 27% | inhibition [3] -2% | outcome [5] | outcome [6] | outcome [7] | outcome [8]
active: growth inhibition [1] 98% | growth inhibition [4] 100%

COc1cc(C(=O)N2CCN(C(C)C)CC2)ccc1CN(C)CCCCN1CCN(c2cccc(Cl)c2Cl)CC1
inactive: inhibition [3] 6% | outcome [5] | outcome [6] | outcome [7] | outcome [8]
active: growth inhibition [1] 98% | inhibition [2] 79% | growth inhibition [4] 101%

CCOC(=O)c1ccc(NC(=O)Nc2cccc(-c3cccc(-c4nc5c(C)cccc5[nH]4)c3)c2)cc1
active: growth inhibition [1] 99% | growth inhibition [4] 100%
inactive: inhibition [2] 37% | inhibition [3] 0% | outcome [5] | outcome [6] | outcome [7] | outcome [8]

COc1ccccc1C1CCN(Cc2csc(NC(=O)c3ccc(-c4ccc(C(F)(F)F)cc4)cc3)n2)CC1
inactive: growth inhibition [1] 23% | inhibition [3] -2% | outcome [5] | outcome [6] | outcome [7] | outcome [8]
active: inhibition [2] 62% | growth inhibition [4] 85%

Cc1ccc(C)c(NC(=O)NC2CCN(c3ccnc(Nc4ccc(F)cc4)n3)C2)c1 (stereo not drawn)
inactive: inhibition [2] -2% | inhibition [3] -3% | outcome [5] | outcome [6] | outcome [7] | outcome [8]
active: growth inhibition [1] 74% | growth inhibition [4] 100%

N#Cc1cncc(-c2nc3c(N4CCN(c5cnccn5)CC4)cccc3n2CCNCc2ccccc2)c1
inactive: growth inhibition [1] 31% | inhibition [2] 0% | inhibition [3] 4% | outcome [5] | outcome [6] | outcome [7] | outcome [8]
active: growth inhibition [4] 99%

Cc1[nH]c(C)c(-c2ccc(OCc3cc(F)cc(F)c3)nc2)c(=O)c1Br
inactive: inhibition [2] 37% | inhibition [3] -7% | outcome [5] | outcome [6] | outcome [7] | outcome [8]
active: growth inhibition [1] 97% | growth inhibition [4] 98%

O=C(NC(Nc1ccc([N+](=O)[O-])cc1)C(Cl)(Cl)Cl)c1ccc(Cl)cc1 (stereo not drawn)
active: growth inhibition [1] 94% | growth inhibition [4] 98%
inactive: inhibition [2] 21% | inhibition [3] 4% | outcome [5] | outcome [6] | outcome [7] | outcome [8]

CCn1c(Cc2ccccc2)nnc1SCC(=O)N1c2ccccc2Sc2ccccc21
inactive: inhibition [2] -8% | inhibition [3] -1% | outcome [5] | outcome [6] | outcome [7] | outcome [8]
active: growth inhibition [1] 96% | growth inhibition [4] 99%

Cc1cc(F)ccc1-c1nc(NCC(O)CNCCc2ccccc2)nc2c1ccc(=O)n2-c1c(F)cccc1F (stereo not drawn)
inactive: inhibition [2] 25% | inhibition [3] -5% | outcome [5] | outcome [6] | outcome [7] | outcome [8]
active: growth inhibition [1] 100% | growth inhibition [4] 100%

CCc1nc2c(cnn2CC)c(NC2CCOCC2)c1CNC(=O)c1ccoc1C
inactive: inhibition [2] 6% | inhibition [3] 2% | outcome [5] | outcome [6] | outcome [7] | outcome [8]
active: growth inhibition [1] 87% | growth inhibition [4] 97%

O=C(NCCCCCN1CCC(c2c[nH]c3ccccc23)CC1)Nc1ccc(Cl)c(Cl)c1
inactive: growth inhibition [1] -4% | inhibition [2] 42% | inhibition [3] 6% | outcome [5] | outcome [6] | outcome [7] | outcome [8]
active: growth inhibition [4] 92%

COc1ccc(C2N=C(N)N=C(N)N2c2ccc(Cl)cc2)cc1OC (stereo not drawn)
active: growth inhibition [4] 85%
inactive: growth inhibition [1] 4% | inhibition [2] 4% | inhibition [3] -1% | outcome [5] | outcome [6] | outcome [7] | outcome [8]

CC[C@@]1(O)C(=O)OCc2c1cc1n(c2=O)Cc2c-1nc1cc3c(cc1c2CN1CCN(C)CC1)OCCO3
active: growth inhibition [1] 97% | inhibition [2] 79% | growth inhibition [4] 98%
inactive: inhibition [3] 1% | outcome [5] | outcome [6] | outcome [7] | outcome [8]

O=C(Nc1ccc(NC2=NCCN2)cc1)c1ccc(C(=O)Nc2ccc(NC3=NCCN3)cc2)cc1
inactive: inhibition [2] 15% | inhibition [3] -8% | outcome [5] | outcome [6] | outcome [7] | outcome [8]
active: growth inhibition [1] 86% | growth inhibition [4] 91%

O=C(Nc1ccc2c(c1)CCC2)c1cnc(N2CCN(c3ccncc3)CC2)c(Cl)c1
active: growth inhibition [4] 100%
inactive: growth inhibition [1] 48% | inhibition [2] 33% | inhibition [3] 2% | outcome [5] | outcome [6] | outcome [7] | outcome [8]

NC(=O)c1ccccc1OCC(=O)Nc1cccc(-c2cccc(-c3nc4ccccc4[nH]3)c2)c1
active: growth inhibition [4] 88%
inactive: growth inhibition [1] 46% | inhibition [2] 23% | inhibition [3] 3% | outcome [5] | outcome [6] | outcome [7] | outcome [8]

O=C(Nc1ccc(OC2CCN(Cc3ccc(F)cc3)CC2)cc1)c1cccs1
inactive: inhibition [2] 6% | inhibition [3] -2% | outcome [5] | outcome [6] | outcome [7] | outcome [8]
active: growth inhibition [1] 52% | growth inhibition [4] 84%

COc1ccc(-c2ccc(NC(=O)c3ccc(C#N)cc3)cc2)cc1CN1CCNCC1
inactive: growth inhibition [1] 42% | inhibition [2] 23% | inhibition [3] 0% | outcome [5] | outcome [6] | outcome [7] | outcome [8]
active: growth inhibition [4] 96%

CC(=O)Nc1cccc(C(=O)Nc2cccc(-c3ccc(-c4nc5ccc(F)cc5[nH]4)cc3)c2)c1
inactive: growth inhibition [1] 9% | inhibition [3] 5% | outcome [5] | outcome [6] | outcome [7] | outcome [8]
active: inhibition [2] 60% | growth inhibition [4] 95%

COc1ccc(CCNC(=O)c2ccccc2O)cc1-c1ccc(C(C)(C)C)cc1
inactive: inhibition [2] 25% | inhibition [3] 0% | outcome [5] | outcome [6] | outcome [7] | outcome [8]
active: growth inhibition [1] 96% | growth inhibition [4] 95%

N=C1c2ccccc2CN1CC(=O)c1ccc(Cl)c(Cl)c1
active: growth inhibition [4] 98%
inactive: growth inhibition [1] 16% | inhibition [2] 1% | inhibition [3] 0% | outcome [5] | outcome [6] | outcome [7] | outcome [8]

CCc1c(C)c2ccc3c(c2oc1=O)CN(CCc1ccc(F)cc1)CO3
active: growth inhibition [1] 85% | growth inhibition [4] 94%
inactive: inhibition [2] 0% | inhibition [3] -2% | outcome [5] | outcome [6] | outcome [7] | outcome [8]

CS(=O)(=O)CCCNCc1ccc(-c2cc3c(Nc4ccc(OCc5ccccc5)cc4)ncnc3cn2)o1
active: growth inhibition [4] 87%
inactive: growth inhibition [1] 16% | inhibition [2] 10% | inhibition [3] -8% | outcome [5] | outcome [6] | outcome [7] | outcome [8]

Cc1cc(N(C)C)nc(Nc2ccc(NC(=O)c3cccc(F)c3)cc2)n1
inactive: inhibition [2] -8% | inhibition [3] 4% | outcome [5] | outcome [6] | outcome [7] | outcome [8]
active: growth inhibition [1] 62% | growth inhibition [4] 100%

COc1cc(C=Cc2ccc3ccccc3n2)cc(Br)c1OCC(=O)N(C)C
active: growth inhibition [1] 87% | growth inhibition [4] 99%
inactive: inhibition [2] 28% | inhibition [3] 3% | outcome [5] | outcome [6] | outcome [7] | outcome [8]

O=C(Nc1cccc(F)c1)N1CCC(NS(=O)(=O)c2ccc(Br)cc2)CC1
inactive: growth inhibition [1] 23% | inhibition [2] 4% | inhibition [3] -1% | outcome [5] | outcome [6] | outcome [7] | outcome [8]
active: growth inhibition [4] 93%

Cc1ccc(C(C#N)c2ccc3c(C(F)(F)F)cc(C(F)(F)F)nc3n2)cc1 (stereo not drawn)
active: growth inhibition [4] 96%
inactive: growth inhibition [1] 36% | inhibition [2] 14% | inhibition [3] 2% | outcome [5] | outcome [6] | outcome [7] | outcome [8]

CN(C)CC(=O)NCC(NCCCNc1cc(=O)c2ccccc2[nH]1)c1cc(Br)cc(Br)c1 (stereo not drawn)
inactive: growth inhibition [1] 2% | inhibition [2] 6% | inhibition [3] 1% | outcome [5] | outcome [6] | outcome [7] | outcome [8]
active: growth inhibition [4] 98%

Cc1cc(NCCc2ccccc2)nc(/N=C(\N)Nc2cccc(Cl)c2)n1
inactive: inhibition [2] 24% | inhibition [3] 4% | outcome [5] | outcome [6] | outcome [7] | outcome [8]
active: growth inhibition [1] 100% | growth inhibition [4] 101%

Cc1cc(OCCCN2CCC(NS(=O)(=O)c3ccc(Cl)c(Cl)c3)C2)c2ccccc2n1 (stereo not drawn)
active: growth inhibition [4] 87%
inactive: growth inhibition [1] 37% | inhibition [2] 28% | inhibition [3] 1% | outcome [5] | outcome [6] | outcome [7] | outcome [8]

— PubChem BioAssay
